From article PMC5836133, “The intracellular immune receptor Rx1 regulates the DNA-binding activity of a Golden2-like transcription factor”
Whole data set: some 16,000 sequences, median “e-score” near -0.044, cut for the highest 2% near 0.38. Shown is part of a subset that was picked to be rich in the highest values.

Molecular target: T1, GST-NbGlk1(82-244) (Nicotiana benthamiana)
T1 chain: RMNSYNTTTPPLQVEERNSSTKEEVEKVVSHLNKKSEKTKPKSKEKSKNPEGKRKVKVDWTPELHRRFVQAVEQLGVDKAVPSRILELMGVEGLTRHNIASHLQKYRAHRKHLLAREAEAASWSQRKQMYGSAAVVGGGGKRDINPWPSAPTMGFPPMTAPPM
Assay: protein-binding microarray; NbGlk1 is a Golden2-like transcription factor of Nicotiana benthamiana; high values mean tight binding
Conditions: protein: recombinant; tags: GST (pTH6838); dsDNA, one strand shown

Sequence	binding signal
AACACGAT	0.237 ± 0.0225 E-score
ATGCGTAA	0.21 ± 0.0884 E-score
ATATAGAT	0.352 ± 0.0482 E-score
ATATCTCC	0.388 ± 0.0404 E-score
ATTGTGTA	0.249 ± 0.00712 E-score
AATCTGCC	0.34 ± 0.133 E-score
AAGCGAAT	0.291 ± 0.0479 E-score
CAGATCTA	0.249 ± 0.0194 E-score
ATCCGCAA	0.325 ± 0.0306 E-score
AATTTGCG	0.223 ± 0.0644 E-score
ATTCTCAA	0.329 ± 0.0151 E-score
AAATATCC	0.42 ± 0.011 E-score
CAGATCTC	0.423 ± 0.0294 E-score
ACAAAAAT	0.238 ± 0.045 E-score
AATCCTAA	0.395 ± 0.0218 E-score
ATACAGAT	0.232 ± 0.0349 E-score
ACAAGATA	0.322 ± 0.00757 E-score
AAATCCGC	0.432 ± 0.0197 E-score
ATTTCAAA	0.231 ± 0.179 E-score
ATACTCAT	0.264 ± 0.0418 E-score
AGATTGCC	0.4477 ± 0.0014 E-score
ACAAGGAT	0.227 ± 0.00244 E-score

Sequence	binding signal
ATTTTTAG	0.235 ± 0.0033 E-score
ATTCCGGA	0.232 ± 0.0263 E-score
AATTGAAA	0.226 ± 0.0522 E-score
ATATGAGA	0.231 ± 0.0943 E-score
ACGGTATC	0.297 ± 0.0236 E-score
ATCCCCAT	0.277 ± 0.00736 E-score
ATAATATC	0.347 ± 0.0287 E-score
ATCGAATA	0.235 ± 0.0136 E-score
ATTACCAC	0.255 ± 0.0899 E-score
CAGATCCA	0.23 ± 0.064 E-score
ATCGCGAT	0.4239 ± 0.000981 E-score
CAGCAATC	0.339 ± 0.0127 E-score
ATCTGTCG	0.268 ± 0.0941 E-score
ATCTTGAC	0.272 ± 0.0538 E-score
AGATTCTG	0.4694 ± 0.00442 E-score
ACGATTCG	0.324 ± 0.025 E-score
ACGATCTA	0.252 ± 0.0264 E-score
ATATCTTG	0.436 ± 0.0173 E-score
AGATTCGG	0.413 ± 0.00846 E-score
ATTTGTAG	0.21 ± 0.125 E-score
ATAGAAAT	0.249 ± 0.0207 E-score
ATATCTGG	0.401 ± 0.00925 E-score

Sequence	binding signal
AAGATTTA	0.333 ± 0.0668 E-score
AAATCAAA	0.309 ± 0.0265 E-score
ATCCGGAC	0.272 ± 0.0502 E-score
ATTTCGGA	0.309 ± 0.0179 E-score
ATTTGCAC	0.305 ± 0.0821 E-score
AATATTTC	0.34 ± 0.0237 E-score
ATTCCTAA	0.236 ± 0.0111 E-score
AATCCGAA	0.406 ± 0.0054 E-score
ATTTTACG	0.213 ± 0.082 E-score
CAAGATCG	0.284 ± 0.0247 E-score
ATCCTCGA	0.224 ± 0.0852 E-score
AGAATTCG	0.221 ± 0.0588 E-score
AATCGATC	0.26 ± 0.0524 E-score
CAGATATG	0.393 ± 0.0499 E-score
AATCCATC	0.367 ± 0.0565 E-score
AAACAGAT	0.229 ± 0.0973 E-score
AAATACGC	0.2039 ± 0.00167 E-score
AGAATCAA	0.342 ± 0.0419 E-score
ATCGCACC	0.247 ± 0.126 E-score
CAAAGATA	0.225 ± 0.0785 E-score
ATTCTGCG	0.217 ± 0.0166 E-score
AATCTCCC	0.387 ± 0.0218 E-score

Sequence	binding signal
ACGAATCC	0.361 ± 0.00735 E-score
ATATTTCG	0.347 ± 0.00521 E-score
AAGATACG	0.319 ± 0.0229 E-score
CAATCGCA	0.23 ± 0.0233 E-score
ATCCACTA	0.247 ± 0.0967 E-score
ATTACGAA	0.341 ± 0.0714 E-score
ATAGATTC	0.437 ± 0.0195 E-score
AATCCCCG	0.362 ± 0.0401 E-score
AGGGATAT	0.353 ± 0.00472 E-score
AATTATCC	0.204 ± 0.00884 E-score
AAGAAATC	0.443 ± 0.00563 E-score
AATATTGG	0.202 ± 0.105 E-score
ATTTTCCC	0.304 ± 0.0203 E-score
ATAATCAA	0.216 ± 0.00752 E-score
ACAATATC	0.3871 ± 0.00293 E-score
ATACATAT	0.204 ± 0.0258 E-score
AAATCGCG	0.4246 ± 0.00159 E-score
ATCCCGCA	0.289 ± 0.00853 E-score
AAAATCCT	0.433 ± 0.0284 E-score
AATATTAC	0.235 ± 0.084 E-score
